A selection: hits, their analogues and other compounds. The true share with any hit is near 1.6%.
PERK inhibitor: human PERK inhibition, primary cell-based screen | Q9NZJ5 | CHO PERK-DD fusion, SEAP luminescence translation reporter | inhibition, % at 5.6 µM | actives 0.17% (n = 220,000);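 active = inhibition above the mean inhibition of all tested compounds plus 3 SD, set separately per screening campaign, cut at about 2.9% in these data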;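 also: PERK kinase domain activated by AP20187 dimerizer at 100 nM; 0% = DMSO with dimerizer and 100% = rapamycin at 8.4 µM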
eIF4E-4G inh: inhibitors of eIF4E and eIF4G interaction in translation initiation; inhibition, % at 21.7 µM; TR-FRET eIF4E-eIF4GI(517-606) binding, 2 h; P63073+Q04637; actives 0.37% (n = 220,000); AID 782;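 active = inhibition above about 30%, limit read from the data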;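 also: 0% = full FRET control wells and 100% = background wells lacking eIF4GI fragment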
PABP polyA inh: PABP-poly(A) binding inhibition. actives 1% (n = 290,000). PABP-poly(A) RNA binding, fluorescence polarization. inhibition, % at 35 µM. P11940;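 also: calls also rest on retests at 20 µM and on dose response follow-up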
MLLE-PAM2 inh: blocks PAM2 peptide binding to the PABP1 MLLE domain; inhibition, % at 20 µM; GST-MLLE / FITC-PAM2 fluorescence polarization; actives 0.36% (n = 360,000); P11940; in the data active = inhibition above about 35%, passing the limit was not always enough;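 also: plate controls were DMSO wells with GST-MLLE for no effect and wells lacking GST-MLLE protein for full effect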
eIF4H inh: inhibitors of RNA binding by human eIF4H. actives 0.94% (n = 290,000). eIF4H fluorescence polarization binding assay. inhibition, % at 35 µM. AID 2012;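 also: calls also rest on retests at 20 µM and on dose response follow-up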
Active calls of the source: *; ? = inconclusive; . = no result shown; + = active, no number; [ ] = remark or other dose. Unless noted, no rule for the calls is given here.

SMILES	PERK inhibitor	eIF4E-4G inh	PABP polyA inh	MLLE-PAM2 inh	eIF4H inh
O=C(CSCC(=O)Nc1ccc2ccccc2c1)NCc1ccccc1	1	37*	-2	11	-2
Cc1cc(N=Nc2c(O)c3ccccc3[nH]c2=O)ccc1N=Nc1ccc(C(=O)N(C)C)cc1	1	11	9	13	25
CSC1=N/C(=C\c2ccc(Br)o2)C(=O)S1	0	12	16*	0	57*
Cn1cc(C(=O)N/N=C/C(Br)=C\c2ccccc2)ccc1=O	0	-3	28*	-6	57*
Cc1ccc(C2C(C#N)=C3N=C(N)c4ccccc4N3C3=C2C(=O)CCC3)cc1 (stereo unspecified)	-1	1	45	1	?
Cc1ccc(CN(CC(=O)NC2CCCC2)C(=O)CSc2nnc(COc3ccccc3)o2)cc1	2	4	5	41*	4
CC(C)CN(C(=O)CN1CCN(c2ccc([N+](=O)[O-])cc2)CC1)c1c(N)n(CC(C)C)c(=O)[nH]c1=O	1	1	-2	-23	-8
Cn1cccc1/C=C1\SC(=O)N(c2ccc(O)cc2)C1=O	0	-5	80*	17	0.7*
CC1(C)CC(=O)C(C(C#Cc2ccccc2)C2=C(O)CC(C)(C)CC2=O)=C(O)C1	0	18	3	20	-1
CCOc1cc(CNc2ccc(N3CCCC3)cc2)cc(Cl)c1OC	1	35*[fluorescence artefact?]	0	-10	34
OC[C@@H]1CN(Cc2cccnc2)C[C@H](n2cnc3c(N4CCOCC4)ncnc32)O1	.	.	.	1	.
COCCCn1c(SCC(=O)NCc2ccccc2)nc2ccccc2c1=O	-1	2	21	5	-4
COc1ccc(C2Nc3cccc4cccc(c34)N2)cc1Br	.	.	44	-4	62*
CCOc1ccc2nc(SCC(=O)c3ccc(Cl)s3)sc2c1	-1	-3	50*	-69	55*
O=c1[nH]cc(COCC(F)CCl)c(=O)[nH]1 (stereo unspecified)	2	97*	1	2	-10
COc1ccc(C2C(C(=O)c3ccco3)=C(O)C(=O)N2c2nnc(C)s2)cc1OC (stereo unspecified)	.	.	?	44*	?
Cc1cc[n+](-c2nc3ccccc3nc2C(=C=[N-])C#N)cc1	0	11	57*	-13	70*
CC(NC(=O)C12CC3CC(CC(C3)C1)C2)C(=O)NCCN(C)C (stereo unspecified)	0	3	1	12	-2
COC(=O)[C@@]1(Cc2ccc(OC)cc2)[C@@H]2[C@@H](CC(=O)[C@H]2CC(=O)C(=O)N(C)C)CN1C(=O)c1ccccc1	0	-1	8	-2	28
COc1cc(NC(=O)c2ccc3c(c2)OCCO3)ccc1NC(=O)c1ccco1	0	0	12	-9	-10
Cc1cc2ccccc2n1CCNC(=O)COc1ccccc1	.	0	115*	16	108
Cc1ccccc1N1CCN(C2=NC(=O)/C(=C/c3cn[nH]c3-c3ccccc3)S2)CC1	1	-4	52*	-3	?
O=C(C1COc2ccccc2O1)N1CCCC1 (stereo unspecified)	2	-6	-8	14	-5
O=C(O)c1cccc(Nc2cc(Cl)c3nonc3c2[N+](=O)[O-])c1	1	2	0	36	-1
COC(=O)c1cc2c(C)c(C)c3ccccn3c-2c1C(=O)OC	0	-18	120	60*	127
SMILES	PERK inhibitor	eIF4E-4G inh	PABP polyA inh	MLLE-PAM2 inh	eIF4H inh
Cc1ccccc1-n1c(=O)cc(N2CCc3ccccc3C2)[nH]c1=O	0	1	93*	22	79*
CC(C)(C)n1nnnc1CN(Cc1ccco1)Cc1cc2cc3c(cc2[nH]c1=O)OCO3	0	-13	54	32	49
CC(=O)COc1ccc2c(C)c(C)c(=O)oc2c1	0	15	7	16	-6
CC(=O)Nc1ccc(S(=O)(=O)c2ccc(N)cc2)cc1	0	4	26	11	6
O=C1CC(c2ccccc2)c2ccc(O)cc2O1 (stereo unspecified)	1	3	-10	9	-10
Cc1ccc(C(=O)CSc2cc(C)[nH]c(=O)n2)cc1	.	.	12	-49	22
O=C(Oc1ccccc1)c1ccc(-n2cnnn2)cc1	1	-6	0	-11	12
O=[N+]([O-])c1ccc2nc(N3CCCC3)sc2c1	.	.	50*	-87	34
O=C(NC(=S)N1CCCC1)c1ccccc1Cl	.	.	6	25	5
COC(=O)c1ccc(OCCOc2ccc(C(=O)OC)cc2)cc1	3.5*	-12	0	3	-9
CN1CCc2c(sc3nc(SCC(N)=O)n(-c4ccccc4)c(=O)c23)C1	0	-1	103*	-41	122*
Cc1cc(C)cc(NC(=O)C(=S)NCc2ccccc2)c1	2.9*	-2	10	-9	-3
COc1nccnc1NS(=O)(=O)c1ccc(NC(=S)NC(=O)c2ccc(F)cc2)cc1	0	7	13	49*	-4
N#C/C(=C\c1ccc(C(=O)O)cc1)c1ccccn1	2	0	0.6*	-4	64*
Cc1ccc(-c2ccnc3nc(-n4cccc4)nn23)o1	-1	0	+	2	56*
CCOC(=O)c1ccc(N2C(=O)c3n[nH]c(C)c3C2c2ccc(O)cc2)cc1 (stereo unspecified)	1	13	-7	-10	-10
CC(=O)Oc1cccc2c1C(=O)c1c(OC(C)=O)cc(C(=O)O)cc1C2=O	0	6	-4	34	?
CCCCC1OC23CCCCC2C(C#N)(C#N)C1(C#N)C(=N)O3 (stereo unspecified)	1	-4	-6	23	?
C/C=C(\C)C(=O)NCCN1C2=NC[C@@H](Cc3ccccc3)N2C[C@@H]1Cc1ccc(OC)cc1	.	.	.	17	.
S=C(Nc1ccc(Nc2ccccc2)cc1)Nc1ccccn1	0	1	-4	38*	-8
CC(=O)c1sc(N2CCOCC2)nc1-c1ccccc1	1	0	-7	0	-6
O=C(NCC1CCCO1)c1ccc(Oc2ccc([N+](=O)[O-])cc2Cl)cc1 (stereo unspecified)	1	5	2	5	-2
N#C/C(=C(/O)CCl)c1nc2ccccc2[nH]1	1	12	+	-15	?
O=c1c2cc(N3CCOCC3)ccc2[nH]c(=S)n1Cc1ccccn1	1	8	52*	-28	37*
O=c1/c(=C\c2cc([N+](=O)[O-])cc([N+](=O)[O-])c2O)sc2nc3ccccc3n12	-1	30*	-8	-88	35
SMILES	PERK inhibitor	eIF4E-4G inh	PABP polyA inh	MLLE-PAM2 inh	eIF4H inh
CCC(=O)c1ccc(OCC(O)Cn2nc(C)c(Br)c2C)cc1 (stereo unspecified)	.	.	12	7	2
Cc1ccc(NC(=O)CN2C(=O)S/C(=C/c3ccncc3)C2=O)cc1	.	.	0	48*	5
Fc1ccc(CN2CC[C@H]3C=CCc4cccc(c43)C2)cc1	.	.	.	47*	.
CCNc1nc(-c2cc(C)n(Cc3ccco3)c2C)cs1	1	-6	4	4	?
CCCCCCCn1c(=N)n(CC(O)c2ccco2)c2ccccc21 (stereo unspecified)	-1	0	-9	-78	-7
NC(=O)CN(c1ccccc1)C1SC(=O)N(Cc2ccccc2)C1=O (stereo unspecified)	1	-3	-14	45*	-2

Source: PubChem BioAssay
